Measured values from PubChem BioAssay AID602449 (Sanford-Burnham Center for Chemical Genomics, 2012).
Hit rate of the full screen: of about 360,000 compounds, about 5,000 (1.4%) were called active. The entries come from a sample that favours actives as a whole. Unmarked numbers belong to inactive results.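 How the source made its calls: active means inhibition of 50% or more, scaled per plate between neutral and stimulator controls; inactive means the rest.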

Test: blockers of Ca2+-induced mitochondrial swelling – biochemical, isolated mouse mitochondria, absorbance, primary screen (AID 602449);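 further: 0% = DMSO wells given calcium and 100% = 1 mM EGTA wells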
Conditions: 30 min, at 10 µM, hits give high values

SMILES	inhibition
COc1ccc(S(=O)(=O)NCCOc2ccccc2)cc1F	0.7%
COc1ccc(C(C)C)cc1S(=O)(=O)Nc1ncn[nH]1	-0.4%
CCOC(=O)Nc1ccc2c(c1)N(C(=O)CCN1CCN(CCO)CC1)c1ccccc1CC2	0.2%
COCC(C)n1c(C)cc(C(=O)CSc2cc(C)c3ccccc3n2)c1C (stereo not given)	3.2%
Cn1nc(C(F)(F)F)c(C(=O)Nc2cccc(C(F)(F)F)c2)c1SCc1ccc(Cl)cc1	71.2% (active)
O=C(NCCN1C(=O)S/C(=C\c2cccnc2)C1=O)c1cccc(OC(F)F)c1	2.4%
CC(=O)c1c(C)[nH]c(C(=O)COC(=O)c2cccc(S(=O)(=O)N(C)c3ccccc3)c2)c1C	99.3% (active)
COc1cccc(CNS(=O)(=O)c2ccc3c(c2)CC(C)N3C(=O)C2CCC2)c1 (stereo not given)	90.4% (active)
CC(Cc1cccs1)NC(=O)c1cccc(Cl)c1 (stereo not given)	4.2%
CCCCC(=O)NNC(=S)NC(=O)C(c1ccccc1)c1ccccc1	69.1% (active)
COc1ccc(OCCNS(=O)(=O)Cc2ccccc2)cc1	0.9%
Cc1cc(C)nc(NS(=O)(=O)c2ccc(N/C=C\C(=O)c3cccs3)cc2)n1	-0.9%
CC(C)(C)NC(=O)NC(=O)COC(=O)Cc1c(F)cccc1Cl	2%
CC1CC(C)CN(CCOc2cccc3ccccc23)C1 (stereo not given)	-1.7%
Cc1ccc(C2CCN(C(=S)Nc3cccc(Cl)c3)C2)cc1 (stereo not given)	14.6%
Cc1ccc(-c2nc3c(Cl)cc(C(F)(F)F)cn3c2Cc2cccc(Cl)c2)cc1	4.1%
CCOC(=O)c1c(NC(=O)C(C)Sc2c[nH]c3ccccc23)sc2c1CCC2 (stereo not given)	3.9%
Nn1cnnc1N/N=C/c1cc([N+](=O)[O-])c(Cl)cc1Cl	0.6%
O=C(CSc1nnc(-c2cccs2)n1Cc1ccco1)c1ccc2c(c1)OCO2	-1.2%
COc1ccc(-c2n[nH]c3c2CN(C(=O)c2ccc(F)cc2)CC3)cc1	1.2%
O=S(=O)(NCCCc1ccccc1)c1ccc(Br)cc1	13.4%
CC1(c2ccc3ccccc3c2)NC(=O)N(CC(N)=O)C1=O (stereo not given)	1%
S=C(Nc1ccc(Br)cc1)NC1CCN(Cc2ccccc2)CC1	3.1%
O=C(Nc1ccc(Cl)cc1)Nc1ccc(Oc2cccnc2)nc1	82.5% (active)
CCN1N=C(c2ccccc2)CCC1=O	-2.4%
